Assay results reported in the supplement of paper PMC12636033.
± gives the standard deviation of the averaged measurements. The full ranking holds about 33,000 sequences; the median of “E-score (rank enrichment, -0.5 to 0.5)” is about -0.0028, and the highest 2% start at about 0.23. The sample as a whole holds a higher share of the highest values than the screen did.

What follows are sequences tested on 2Sb-muMax20 (muMax20 with two 1,3-bis(methyl)benzene Cys staples, A13C/A17C and Q88C/A92C, C-terminal Lys) (assay: PBM 8-mer E-score (E-score (rank enrichment, -0.5 to 0.5)); higher = stronger preferential binding).
Protocol: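 Protein binding microarray (universal PBM chip covering all 10-mers in fixed probe flanks) with chemically synthesized human Max(13-93) bHLH-LZ analogs (not full-length Max) bearing noncanonical residues (hArg, Tha, Aib, Nle at 65) and aromatic Cys staples. Read-out per 8-mer (and its reverse complement): E-score (rank-based enrichment, -0.5 to 0.5) and Z-score of median probe intensity.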

Sequence	PBM 8-mer E-score
AGGGGCAA	0.159 ± 0.017
ATGCCGAC	-0.112 ± 0.0097
GCTTATTA	0.1305 ± 0.0011
ACTCCCCC	-0.192 ± 0.053
AGCCTCAG	-0.0843 ± 0.053
ACTTGCGA	0.141 ± 0.053
TTATTAAA	0.0933 ± 0.013
AAGCACAC	0.0724 ± 0.00084
GGACAGAC	-0.211 ± 0.04
GCATGATA	0.214 ± 0.029
ACACACAA	0.0979 ± 0.013
ATAGAAAC	0.0134 ± 0.036
ACAACAAC	0.0959 ± 0.0063
CATCCATG	-0.0304 ± 0.072
GAGGTATA	0.144 ± 0.025
CCGCGTAC	-0.0836 ± 0.06
CATAGGAA	0.0608 ± 0.002
CGATATAG	0.00229 ± 0.039
ACACCTCA	0.0903 ± 0.038
ACTAGCCT	0.134 ± 0.035
ACTCCCAA	0.141 ± 0.025
GACATGTA	0.147 ± 0.021
AATGCTAT	0.0731 ± 0.033
CATGTTGA	0.257 ± 0.02
CGGCGCCG	-0.0151 ± 0.033

Sequence	PBM 8-mer E-score
AATAATTA	0.269 ± 0.06
AGTATTAC	0.236 ± 0.075
CTTAGCCA	-0.0016 ± 0.011
GTGATTAA	0.234 ± 0.019
CGTGCATA	0.165 ± 0.016
AGCGCAGA	-0.126 ± 0.074
GTTGAAAA	0.103 ± 0.084
ACGAGGGG	0.0607 ± 0.017
AATATTTA	0.201 ± 0.0076
ACCTGTGA	-0.138 ± 0.064
ATCCAAGG	-0.161 ± 0.034
CTAAGTGA	-0.204 ± 0.046
CCCCTCCG	0.00173 ± 0.08
AGCGATCA	-0.298 ± 0.021
CAGTTTGA	-0.0513 ± 0.03
CCTCATTA	0.251 ± 0.052
CTCCCCTA	0.182 ± 0.019
CTACTAAG	-0.0175 ± 0.014
TACATGTA	0.238 ± 0.06
CCGCTGGC	-0.26 ± 0.0032
TCCGTCGA	-0.0858 ± 0.034
ACAATCGG	-0.076 ± 0.075
AAACTTCA	0.0459 ± 0.067
ACGCGGTC	-0.0575 ± 0.016
AACAAACA	0.257 ± 0.003

Sequence	PBM 8-mer E-score
GGACACAC	-0.0301 ± 0.051
AGTTGCTA	0.0844 ± 0.05
ACGATCTG	-0.0575 ± 0.048
GCTGCGCA	-0.147 ± 0.022
ACTTTCTA	0.241 ± 0.012
ATCGCTAC	-0.0426 ± 0.015
ACGTCAAA	0.148 ± 0.052
CGCATTAA	0.0701 ± 0.0015
AAGCGCTC	-0.108 ± 0.037
CGTCGCGC	-0.0442 ± 0.0083
AAGACCGT	-0.244 ± 0.028
AAGACACG	0.23 ± 0.029
CCGTTTAA	-0.0517 ± 0.035
GTTTACGA	0.233 ± 0.0029
CCTTACTA	0.0233 ± 0.037
AGGAGGGC	-0.0974 ± 0.038
CATCCCCA	0.141 ± 0.047
CAACACGC	0.161 ± 0.065
ATAGATAC	0.239 ± 0.02
GAGCAACC	-0.0186 ± 0.037
CACGAATC	-0.015 ± 0.029
ATGCGTAG	0.151 ± 0.017
CATATGGC	0.142 ± 0.035
GGGGGTAA	-0.0157 ± 0.073
CGCCTCCG	-0.115 ± 0.014

Sequence	PBM 8-mer E-score
ACTTAAGC	-0.134 ± 0.061
TATGATAA	0.0883 ± 0.068
TAAGTGCA	0.243 ± 0.008
CCAACACC	-0.11 ± 0.046
ATATCCTA	0.0634 ± 0.0093
GACATTAA	0.0446 ± 0.036
ATGGCCGA	-0.0989 ± 0.12
CTATATCC	0.217 ± 0.014
CCCACTAA	0.177 ± 0.014
ATAATGTG	0.159 ± 0.037
GCCCGCCC	0.108 ± 0.057
AAGAGGGC	0.0019 ± 0.0019
CCCGGCCG	-0.233 ± 0.084
CATGATAA	0.262 ± 0.004
GGGATCCA	-0.0748 ± 0.046
GCCAACTA	0.0147 ± 0.076
CGAATGTA	0.241 ± 0.011
CTCTAATA	0.0986 ± 0.022
CATGTTGC	0.0698 ± 0.024
AACCATTA	0.276 ± 0.005
GCCAGTGA	0.0103 ± 0.058
CGCCTCAA	0.0117 ± 0.0089
TATAGGGA	-0.0259 ± 0.048
CGGGGTAG	0.147 ± 0.071
ACCCCATG	0.253 ± 0.019

Sequence	PBM 8-mer E-score
ACATTCCA	-0.0113 ± 0.025
ACTACTGA	-0.123 ± 0.021
GCCACCGA	-0.191 ± 0.0059
AGTCCTCA	-0.113 ± 0.048
AATACGAT	0.0313 ± 0.056
CACGTCCC	-0.161 ± 0.028
AATGCATA	0.155 ± 0.01
AGATTGCA	-0.04038 ± 0.00028
GAATAGAC	0.00351 ± 0.056
AATTCCCA	0.251 ± 0.056
AGTATAAA	0.188 ± 0.0027
CACCCCTG	0.0699 ± 0.055
ATATCCTC	0.262 ± 0.054
GGTATTTA	0.118 ± 0.052
CATGTGGG	0.193 ± 0.0078
GTTGATGA	0.108 ± 0.0079
CGAACAAA	0.261 ± 0.021
ATGTGTAC	0.107 ± 0.014
AAATATTC	0.124 ± 0.084
ACGTGAAC	0.0297 ± 0.012
TACCTTAA	-0.0174 ± 0.012
ATGATCCG	-0.186 ± 0.035
AGCGATCC	-0.145 ± 0.057
CGCTAATA	0.0712 ± 0.011
AGTGGGCA	0.0757 ± 0.023

Sequence	PBM 8-mer E-score
TATAAATA	0.133 ± 0.019
TGGGATAA	0.0797 ± 0.017
AATACAAA	0.293 ± 0.0033
ACTTACTC	0.0212 ± 0.036
GACGTGTA	-0.0568 ± 0.059
CGTGGGTA	0.00707 ± 0.0098
ATATAGCC	0.234 ± 0.01
ATATGCCA	0.305 ± 0.06
ACCCCGCC	0.318 ± 0.056
AATACGCT	0.188 ± 0.045
CAGCCCAA	0.0925 ± 0.0081
ATAAGGTC	0.231 ± 0.014
AGGGGCTA	0.198 ± 0.055
CGTACCCA	0.0446 ± 0.097
ACTACATG	0.123 ± 0.031
ATAAGGAA	-0.0755 ± 0.029
CACGAGGA	-0.017 ± 0.031
ATAGGTAA	0.0236 ± 0.0059
CGGCCCAA	-0.0811 ± 0.15
ACCCCCAT	-0.188 ± 0.066
CTATTAGA	-0.0815 ± 0.044
ACTATAGG	-0.00711 ± 0.032
CGTTAACA	0.0451 ± 0.018
AGTACGTC	0.257 ± 0.02
CGCTAGCA	-0.253 ± 0.03

Sequence	PBM 8-mer E-score
AGTATTAA	0.206 ± 0.061
AAGATCTT	0.257 ± 0.052
GTACTAAA	0.0714 ± 0.032
GATACTCC	-0.0231 ± 0.06
AAGGCACG	0.076 ± 0.023
ATAAGAAA	0.144 ± 0.013
ATCATGAG	0.0432 ± 0.081
CGCGGGGA	0.0556 ± 0.023
TAATAACA	0.0232 ± 0.011
CGCTGACA	-0.122 ± 0.0063
ACAATACT	0.098 ± 0.011
TTAATTAA	0.281 ± 0.08
AACGTGGG	0.196 ± 0.0051
TTACAAAA	0.181 ± 0.03
CCCCTTCA	0.294 ± 0.014
ACATGTGG	0.246 ± 0.04
CTACTTTA	-0.0218 ± 0.0086
ACGCGAAG	-0.0725 ± 0.09
ATAACTTG	0.253 ± 0.032
ATCTACTA	0.243 ± 0.026
GTTGGGCA	0.024 ± 0.041
CACACTAG	0.0294 ± 0.013
CATACGAG	0.039 ± 0.023
CTGGGGTA	0.179 ± 0.0054
ATCAATTG	0.257 ± 0.0066

Sequence	PBM 8-mer E-score
ATCGTTAG	-0.0184 ± 0.067
ACATCGGT	-0.142 ± 0.022
ATTCAGAG	-0.21 ± 0.046
AATAGTTG	0.256 ± 0.032
ATATAGCA	0.175 ± 0.016
ACTATGCC	0.101 ± 0.025
AATACGAG	0.239 ± 0.016
GGTATACA	0.105 ± 0.011
TAATGGGA	0.147 ± 0.011
CCCCTTGA	0.27 ± 0.0079
AACGTGTA	0.0661 ± 0.014
AGTACGTG	0.0987 ± 0.039
GCCTAACA	0.0954 ± 0.1
ATGATTAA	-0.061 ± 0.032
GTAGACAC	0.0487 ± 0.053
GACGTGGA	0.0221 ± 0.026
GCACTAGC	0.109 ± 0.017
AAACACGC	0.0985 ± 0.012
AATAATGT	0.283 ± 0.0037
GGTCAATA	0.238 ± 0.015
CAAGTTTA	0.151 ± 0.057
AACCCTCC	-0.0982 ± 0.073
AATAGCTA	0.244 ± 0.0096
CCTGCACC	-0.0811 ± 0.0012
AATCACGC	0.125 ± 0.047

Sequence	PBM 8-mer E-score
CATACAAC	0.254 ± 0.0055
CACCATTA	-0.044 ± 0.042
AACGTACA	0.0315 ± 0.031
AGTTAATC	0.0432 ± 0.046
GCCTCCCA	-0.128 ± 0.085
ACAATAAT	0.2723 ± 0.0017
CGAAGTCA	-0.106 ± 0.12
CAACGATA	0.0514 ± 0.023
CCTAGAGC	-0.0448 ± 0.0096
GGACACGA	-0.122 ± 0.0082
ATAGTAAA	0.233 ± 0.068
AATTTATA	0.248 ± 0.02
ACGAGCAA	0.00429 ± 0.043
CAATAACG	0.105 ± 0.029
ATTGAAGC	0.00997 ± 0.0075
CGTATAAG	0.0878 ± 0.037
TCCTAAGA	-0.186 ± 0.031
AATTTATC	0.18 ± 0.013
TATATTAA	0.158 ± 0.011
AAATATTA	0.243 ± 0.032
AAGATGCA	0.262 ± 0.023
CTAATGTC	-0.0718 ± 0.018
